Data reported in PubChem BioAssay (NCATS).
Results filed as inconclusive are left out. Active and inactive are the calls of the source. Calls follow the shape of the dose curve; as a rule, active = well fitted curve in the direction sought with a large enough effect; inconclusive = small, poorly fitted or top-dose-only effect, or another doubt; inactive = no such curve, though single readings can be large or run the other way. Residues, ends and D or L forms follow the SMILES beside them. *: point of attachment. Cbz = O=C(OCc1ccccc1)*

Molecular target: Calcium and integrin-binding protein 1 (Homo sapiens) (UniProt Q99828)
Test: Validation qHTS for Identification of Calcium Integrin Binding protein 1 (CIB1) Competitor (AID 1508618)
Conditions: CIB1-GST / FITC-alphaIIb peptide fluorescence polarization; series mostly up to 114 µM; activity change, negative = inhibition: at the top concentration
Description: Assay Provider: Ulhas P. Naik, PhD
Sidney Kimmel Medical College
Thomas Jefferson University, Philadelphia, PA
Primary function of platelets is to maintain hemostasis. At the site of vascular injury, platelets adhere to adhesive proteins such as collagen and von Willebrand factor. Adherent platelets are activated and generate soluble platelet agonists such as thrombin, ADP and thromboxane A2. Following exposure of circulating platelets to these agonists, results in platelet shape change, granule secretion and activation of platelet integrin alphaIIb-beta3. Ligand binding to activated integrin alphaIIb-beta3 triggers outside-in signaling, leading to platelet aggregation, stabilization of platelet plug, and clot retraction. Upon atherosclerotic plaque rupture also causes platelet plug formation, which underlies a number of cardiovascular diseases such as myocardial infraction and stroke. A number of anti-platelet drugs such as aspirin, clopidogrel, prasugrel, vorapaxar, and eptifibatide are currently available to prevent the thrombotic complications. However, these anti-platelet agents have several limitations including inherent variability in individual responses, developing resistance, and serious bleeding side effects. For these reasons they are not suitable for long-term protection. Based on the experiences with current anti-platelet drugs, it appears that the most useful therapeutic approach is to intersect the secondary responses such as integrin outside-in signaling or recruitment of platelets by TxA2 and secreted ADP. Compounds, which can largely preserve the primary hemostatic function of platelets but inhibit secondary response will be most desired therapeutic agents for treatment of cardiovascular disease.
CIB1 is a calcium integrin binding protein, which specifically interact with the alphaIIb subunit of integrin alphaIIb-beta3. Binding of CIB1 to alphaIIb regulates the outside-in signaling in platelets, which is needed for thrombus stabilization and thrombus growth. […] Therefore, we propose that discovery of a small molecule that can prevent the association of CIB1 and alphaIIb-beta3 will be a potential anti-platelet agent that can block the thrombus formation without undue effect on hemostasis.
To develop fluorescence polarization (FP) assay using fluorescently labeled alphaIIb peptide and CIB1 protein. Using FP assay characterize the binding affinity, competitive inhibition, and acceptable Z factor (0.5 to1) in order to perform the HTS to identify small molecule compound that can prevent CIB1 binding to platelet integrin alphaIIbbeta3. This assay is screened against the NCATS LOPAC library to validate the amenability of the assay to qHTS.
[1] Naik MU, Nigam A, Manrai P, et al. CIB1 deficiency results in impaired thrombosis: the potential role of CIB1 in outside-in signaling through integrin alpha IIb beta 3. J Thromb Haemost. 2009;7(11):1906-1914. doi:10.1111/j.1538-7836.2009.03581.
SEQUENCE No. (1, 2, 3, etc.); […] (e.g., Cells, Incubation, Reagent, etc.); VALUE and DESCRIPTION.
1; Reagent; 3 uL; Protein or buffer (4/3x)
2; Compound; 46 nL; Control inhibitor / compound library
3; Time; 15 min; Room temperature incubation
4; Reagent; 1 uL; Fluorescent labeled peptide (4x)
5; Time; 1000 rpm; Centrifuge
6; Time; 15 min; Room temperature incubation
7; Detection; Ex 480/ Em 540; ViewLux Fluorescence Read
NOTES (numbers refer to sequence above)
1; Protein Mixture: C1B1-GST (final concentrations of 1 uM). Buffer composition: 5 mM HEPES pH 7.4, 125 mM NaCl, 5 mM CaCl2, 0.01% Tween20.
2; Control Inhibitor: unlabeled peptide (final concentration range 17.4 nM to 572 uM). Compound Library final concentration range 18.3 nM to 114 uM.
3; Room temperature incubation.
4; Fluorescent Labeled Peptide: FITC-aIIb (final concentration of 100 nM). Sequence of alphaIIb peptide: Acetyl-[…]-FITC (purity is 95.83%).
6; Room temperature incubation.
[…]
% is scaled to controls: 0 for no effect and ±100 for the full control effect.

Sequence of Calcium and integrin-binding protein 1 (Homo sapiens) (Q99828 whole entry, looked up): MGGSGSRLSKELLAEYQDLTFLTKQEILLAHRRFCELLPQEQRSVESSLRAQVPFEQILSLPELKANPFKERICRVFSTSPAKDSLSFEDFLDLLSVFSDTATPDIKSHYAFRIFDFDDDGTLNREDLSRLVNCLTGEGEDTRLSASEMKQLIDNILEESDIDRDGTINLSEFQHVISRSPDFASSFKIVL

| SMILES | activity change, negative = inhibition |
| --- | --- |
| CC(C)NCC(O)COc1ccc(CC(N)=O)cc1 (stereo not given) | 10.1% (inactive) |
| CC(O)C(O)[C@H]1CNc2nc(N)[nH]c(=O)c2N1 (stereo not given in full) | -13.5% (inactive) |
| NC/C=C\C(=O)O | 0.0709% (inactive) |
| COc1ccc(-c2ccc(N)[n+](CCCC(=O)O)n2)cc1 | 9.26% (inactive) |
| COC(=O)C(N)Cc1ccc(Cl)cc1 (stereo not given) | -2.16% (inactive) |
| O=C(c1ccc2c(c1)OCCO2)N1CCCCC1 | 6.78% (inactive) |
| CC(N)=O | 2.75% (inactive) |
| CN1CCCC1CCOC(C)(c1ccccc1)c1ccc(Cl)cc1 (stereo not given) | 2.03% (inactive) |
| O=C(O)/C=C/c1cnc[nH]1 | 1.99% (inactive) |
| CCCCC[C@H](CC(=O)NO)C(=O)N[C@H](C(=O)N1CCC[C@H]1CO)C(C)C | -0.91% (inactive) |
| CCc1ccc2c(-c3cccc(Cl)c3)nc(=O)n(CC)c2n1 | -0.55% (inactive) |
| CCOC(=O)C12CC1/C(=N/O)c1ccccc1O2 (stereo not given) | 7.33% (inactive) |
| CC(=O)/C(C)=N/O | -0.323% (inactive) |
| N[C@H](C(=O)O)[C@H](O)C(=O)O | -1.11% (inactive) |
| Cn1c(=O)c2c(nc(/C=C/c3cccc(Cl)c3)n2C)n(C)c1=O | -1.52% (inactive) |
| Cc1cc2c(cc1Cl)N(C(=O)Nc1ccnc3ccccc13)CC2 | 1.96% (inactive) |
| CN1CC(O)C(O)C(O)C1CO (stereo not given) | 8.56% (inactive) |
| NC(Cc1cccc(-c2ccccc2CP(=O)(O)O)c1)C(=O)O (stereo not given) | 6.62% (inactive) |
| COC1(C2=NCCN2)COc2ccccc2O1 (stereo not given) | 1.41% (inactive) |
| CC(=O)[C@H]1CCC2C3CC=C4C[C@@H](OS(=O)(=O)O)CC[C@]4(C)C3CC[C@@]21C (stereo not given in full) | -1.09% (inactive) |

| SMILES | activity change, negative = inhibition |
| --- | --- |
| NCCCNCCCCNCCCN | 11.9% (inactive) |
| CCN1C(=O)C=CC1=O | 3.23% (inactive) |
| CC1=C(C(=O)O)N2C(=O)[C@@H](NC(=O)C(N)C3=CCC=CC3)[C@H]2SC1 (stereo not given in full) | 10.4% (inactive) |
| CCCn1c(=O)c2[nH]c(C3CCCC3)nc2n(CCC)c1=O | 2.05% (inactive) |
| COc1ccccc1N1CCN(CCCCNC(=O)c2ccc3ccccc3c2)CC1 | -8.94% (inactive) |
| Nc1ncnc2c1nc(Br)n2C1OC2COP(=O)(O)O[C@@H]2C1O (stereo not given in full) | 4.2% (inactive) |
| [Li+] | 7.75% (inactive) |
| NCCC1CCCC(CCN)N1 (stereo not given) | 6.16% (inactive) |
| Cc1ccccc1/C=C/C1=NCCN1 | 8.71% (inactive) |
| CC(C)[C@H](NC(=O)OCc1ccccc1)C(=O)N[C@H](C=O)Cc1ccccc1 (Cbz-Val-Phe-aldehyde) | -6.77% (inactive) |
| C[C@]12C=CC(=O)C=C1CC[C@@H]1C2=CC[C@]2(C)[C@@H](C(=O)CN3CCN(c4cc(N5CCCC5)nc(N5CCCC5)n4)CC3)CC[C@@H]12 | 3.9% (inactive) |
| CCN(c1nc(N)c(C(=O)N=C(N)N)nc1Cl)C(C)C | -0.102% (inactive) |
| O=C(O)CCC(=O)N1CCCC1C(=O)O (stereo not given) | 13.4% (inactive) |
| CC1CCN=C(N)S1 (stereo not given) | -0.0201% (inactive) |
| O=[N+]([O-])c1cccc2cn[nH]c12 | 11.4% (inactive) |
| C[C@@H](NCCc1ccc(O)cc1)[C@@H](O)c1ccc(O)cc1 | -2.81% (inactive) |
| Nc1ncnc2c1ncn2C1CCCC1 | 8.83% (inactive) |
| CCCCCCCCCCCCCCC[C@H](O)[C@H](N)CO | 6.48% (inactive) |
| NCCNS(=O)(=O)c1cccc2c(Cl)cccc12 | 6.93% (inactive) |
| CC#CCOC(=O)c1c(C)nc2sc3c(c2c1N)CCC(O)C3 (stereo not given) | 2.06% (inactive) |
